In general, AC50 refers to the concentration giving half of the maximal activity seen.

Activity calls are given as the source filed them. How the source made its calls: active means hit-call score of the fitted dose curve at least 0.9, where 1 is the maximum; inactive means score below 0.9.

These results are taken from PubChem BioAssay (EPA / NIEHS).

The experiment is described as follows: BSK_3C_uPAR: BioMAP Diversity Plus: 3C Assay for Urokinase-type plasminogen activator receptor (uPAR) Biomarker Activity (AID 2282998). The following applies: BioMAP 3C HUVEC, uPAR biomarker ELISA; actives raise or lower the signal. On the procedure: BSK_3C is a cell-based, multiplexed-readout assay that uses umbilical vein endothelium, a human vascular primary cell, with measurements taken at 24 hours after chemical dosing in a 96-well plate.BSK_3CAR is an assay component measured in the BSK_3C assay. It measures uPAR antibody related to regulation of gene expression using ELISA technology.Data from the assay component BSK_3CAR was analyzed into 1 assay endpoint. This assay endpoint, BSK_3CAR, was analyzed with bidirectional fitting relative to DMSO as the negative control and baseline of activity. Using a type of binding reporter, gain or loss-of-signal activity can be used to understand changes in the signaling as they relate to the gene PLAUR. Furthermore, this assay endpoint can be referred to as a primary readout, because this assay has produced multiple assay endpoints where this one serves a signaling function. To generalize the intended target to other relatable targets, this assay endpoint is annotated to the cytokine intended target family, where the subfamily is plasmogen activator.
The levels of cell surface (or secreted, indicated by the prefix "s") biomarker endpoints were measured by ELISA. Overt cytotoxicity to cells in confluent adherent cultures (all systems other than the BT system) was assessed by measuring total protein levels using sulforhodamine B (SRB) staining in parallel cultures at the time of biomarker measurements, indicated as SRB endpoints. For proliferation assays for adherent cell types, individual cell types are cultured at sub-confluence and relative cell numbers quantified by SRB staining at time points optimized for each system (48 h: 3C and CASM3C systems; 72 h: BT and HDF3CGF systems; 96 h: SAg system). SRB was performed by staining cells with 0.1% SRB after fixation with 10% TCA and reading wells at 560 nm.Viability and proliferation of PBMC (T cells) was quantified by Alamar Blue reduction for the SAg and BT systems. For PBMC viability (referred to as PBMC Cytotoxicity within the assay endpoint names), cells were plated (75,000/well in a 96-well plate) and then chemical samples added for 1 h before addition of activators, SEB and TSST-1 (20 ng/mL final concentration each). Cells were incubated for 90 h. Then, Alamar Blue (20 uL/well) (Invitrogen, Cat DAL1100) was added for 6 h, and the plates were read with a fluorescence microplate reader at 546/580 nm (excitation/emission). For PBMC proliferation, cells were plated and activated as above but incubated for only 16 h prior to addition of Alamar Blue. Plates were read after 6 h.
For orientation: An ELISA detects its analyte on a solid surface through an enzyme-linked reagent.
For the molecule `CCOc1cccc(C2(N3CCN(c4ccccc4)CC3)CCC(C)CC2)c1` (stereo not given), the result was inactive.

Take `OCCOCCO`: the outcome was inactive.

Turning to `CCN(CC)CCO`, the outcome was inactive.

Turning to `CN(C)C(=O)Nc1ccc(Cl)cc1`, the outcome was inactive.

As to `CNC(=O)Oc1cccc2c1OC(C)(C)C2`, the outcome was inactive.

Take `Nc1ccc(Oc2ccc(N)cc2)cc1`: the outcome was inactive.

Take `Cc1ccc(N)cc1`: the outcome was inactive.

With `Cc1cc(N=Nc2ccccc2C)ccc1N`, the AC50 was 10.4 µM (active).

`Cc1ccc(N=C=O)cc1N=C=O`: the outcome was inactive.

Regarding `Oc1ccc2ccc3cccc4ccc1c2c34`, the AC50 was 22.3 µM (active).

For the molecule `CC(O)CCO` (stereo not given), the result was inactive.

With `CS(=O)(=O)NC(=O)c1cc(Oc2ccc(C(F)(F)F)cc2Cl)ccc1[N+](=O)[O-]`, the AC50 was 28.6 µM (active).

In the case of `CCCCCCCCOC(=O)c1ccc(C(=O)OCCCCCCCC)c(C(=O)OCCCCCCCC)c1`, the result was inactive.

As to `CN(C)c1ccc(C(=O)c2ccc(N(C)C)cc2)cc1`, the AC50 is 3.34 µM (active).

As to `CC(C)(OOC(C)(C)c1ccccc1)c1ccccc1`, the AC50 is 33.7 µM (active).

Turning to `c1ccc(N=Nc2ccccc2)cc1`, the result was inactive.

Regarding `c1ccc2c(c1)oc1ccccc12`, the result was inactive.

`c1ccc(C2CO2)cc1` (stereo not given): the outcome was inactive.

Consider `N#CC(Br)(Br)C(N)=O`, for which the result was inactive.

As for `CC(C)(C)OOC(C)(C)CCC(C)(C)OOC(C)(C)C`, the outcome was inactive.

`CC(C)(O)c1cnn2c(-c3ccc(F)c(-c4c(F)cccc4C#N)c3)cnc2n1`: the AC50 is 31.3 µM (active).

Turning to `Nc1ccc(Cc2ccc(N)cc2)cc1`, the outcome was inactive.

As for `Clc1ccc(C(c2ccc(Cl)cc2)C(Cl)(Cl)Cl)cc1`, the AC50 is 15.2 µM (active).

On to `CCCCCOC(=O)c1ccccc1C(=O)OCCCCC`, for which the outcome was inactive.

In the case of `CC(C)(C)OOC(=O)c1ccccc1`, the outcome was inactive.

For the molecule `Clc1ccc(Cl)c(Cl)c1`, the result was inactive.

Take `c1ccc(NNc2ccccc2)cc1`: the result was inactive.

Regarding `Brc1ccc(Oc2ccccc2)cc1`, the outcome was inactive.

As for `c1ccc2c(c1)-c1cccc3cccc-2c13`, the result was inactive.

Consider `C=CCc1ccc2c(c1)OCO2`, for which the outcome was inactive.

Regarding `O=Cc1ccco1`, the outcome was inactive.

With `[Cl-].[Cl-].[Hg+2]`, the AC50 is 34.1 µM (active).

Take `CCCCOC(=O)c1ccccc1C(=O)OCc1ccccc1`: the result was inactive.

Consider `O=C1CCCO1`, for which the outcome was inactive.

As to `CCCCCCCCn1sccc1=O`, the AC50 was 15.3 µM (active).

Consider `Nc1ccc(N=Nc2ccccc2)cc1`, for which the result was inactive.

Take `CN(C)c1ccccc1`: the result was inactive.

For `OCCCBr`, the outcome was inactive.

As for `O=C(Nc1ccccc1)c1ccccc1I`, the outcome was inactive.

`CC(C)COC(=O)c1ccccc1C(=O)OCC(C)C`: the result was inactive.
